Hits are enriched below; roughly 0.99% of the tested compounds scored in any of these assays.
L3MBTL1 block = inhibitors of human L3MBTL1. Q9Y468. AlphaScreen L3MBTL1–H3K9me1 peptide binding. Potency, µM (top dose mostly 57.1 µM), for inactives: at the top dose activity, negative = inhibition, actives largely listed as inhibitors. hit rate 0.66% among 230,000; note: nearly all actives have a fitted effect of over 60% in size
Target sequence (Q9Y468 whole entry, looked up): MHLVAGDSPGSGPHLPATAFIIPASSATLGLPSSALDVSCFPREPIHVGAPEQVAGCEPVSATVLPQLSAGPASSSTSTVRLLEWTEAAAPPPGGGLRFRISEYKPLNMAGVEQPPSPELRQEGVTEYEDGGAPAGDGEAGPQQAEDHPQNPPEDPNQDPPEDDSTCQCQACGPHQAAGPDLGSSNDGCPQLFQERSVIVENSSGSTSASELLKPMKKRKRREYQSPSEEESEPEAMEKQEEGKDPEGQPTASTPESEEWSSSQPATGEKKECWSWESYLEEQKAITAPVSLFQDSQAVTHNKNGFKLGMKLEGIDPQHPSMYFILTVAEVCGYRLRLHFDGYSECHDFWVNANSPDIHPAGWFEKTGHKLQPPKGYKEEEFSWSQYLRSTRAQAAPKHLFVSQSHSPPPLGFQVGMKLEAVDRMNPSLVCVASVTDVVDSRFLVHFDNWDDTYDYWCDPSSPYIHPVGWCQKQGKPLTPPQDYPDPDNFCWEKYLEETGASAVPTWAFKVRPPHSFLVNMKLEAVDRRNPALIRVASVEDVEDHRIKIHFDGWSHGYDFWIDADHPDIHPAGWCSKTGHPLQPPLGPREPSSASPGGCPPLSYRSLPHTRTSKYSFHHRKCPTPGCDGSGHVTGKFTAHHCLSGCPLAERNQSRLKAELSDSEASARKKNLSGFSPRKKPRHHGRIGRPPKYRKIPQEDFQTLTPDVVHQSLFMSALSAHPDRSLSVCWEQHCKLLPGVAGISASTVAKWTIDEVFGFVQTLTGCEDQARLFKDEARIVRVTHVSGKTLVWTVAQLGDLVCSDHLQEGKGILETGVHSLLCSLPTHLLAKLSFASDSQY
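First, the protein-peptide complex forms for 30 min at room temperature (L3MBTL1 50 nM, biotinylated H3K9me1 peptide 75 nM). Next, compounds are pin-transferred and incubated 30 min. Finally, AlphaScreen beads are added and read after 30 min.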
FEN1 inh = human FEN1 inhibition. Recombinant FEN1 flap cleavage, fluorescence, 15 min. Potency, µM (series often up to 114 µM), inactives show at the top dose activity change, negative = inhibition, hits mostly inhibitors. hit rate 0.35% among 390,000. AID 588795; note: nearly all actives have a fitted effect of over 65% in size
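Enzyme 10 nM, 15 min RT preincubation with compound; start with substrate 50 nM final; reads at 0 and 15 min; qHTS titration, four-parameter Hill fit.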
WRN inhibitor = blocks human WRN helicase. Q14191. Potency, µM (series often up to 114 µM), for the others: at the highest dose activity change, negative = inhibition, hits mostly inhibitors. hit rate 0.46% among 360,000. WRN helicase unwinding, fluorescent forked duplex, kinetic; note: nearly all actives have a fitted effect of over 55% in size
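WRN at 20 nM final preincubated with compound 15 min at room temperature; reaction started with 100 nM fluorophore/quencher forked duplex oligonucleotide and 2 mM ATP final. Unwinding followed kinetically by red fluorescence (ex 525, em 598 nm).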
BLM inh = inhibitors of human Bloom syndrome helicase BLM. hit rate 0.2% among 350,000. P54132. Potency, µM (highest dose often 56.1 µM), for inactives: at the highest dose activity change, negative = inhibition, actives largely listed as inhibitors. recombinant BLM DNA unwinding, fluorescence dequenching. AID 2528;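 note: plate controls were vehicle for no effect and no enzyme for full effect; nearly all actives have a fitted effect of over 35% in size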
RECQ1 inh-1 = inhibitors of human RECQ1 DNA helicase; P46063; RECQ1 DNA unwinding, red fluorescence kinetic read; Potency, µM (doses to about 57.3 µM), without a hit: at the highest dose activity, negative = inhibition, actives largely listed as inhibitors; hit rate 0.54% among 240,000; AID 2549;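 note: plate controls were vehicle for no effect and no enzyme for full effect; nearly all actives have a fitted effect of over 30% in size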
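50 nM RECQ1T1 preincubated 15 min with compound in Tris pH 8.0 buffer with MgCl2, DTT, Tween-20 and 2.5 ug/ml poly(dI-dC); started with 200 nM TAMRA/BHQ-2 forked duplex and 2 mM ATP. Unwinding read as fluorescence (525/598 nm), two reads 2 h apart.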
RECQ1 conf = confirmation of human RECQ1 helicase inhibitors. RECQ1 helicase DNA unwinding, fluorescence. Potency, µM (doses to about 229 µM), without a hit: at the top dose activity change, negative = inhibition, actives largely listed as inhibitors. AID 2708. shares compounds with RECQ1 inh-1. hit rate 28% among 610; note: nearly all actives have a fitted effect of over 45% in size
ADP FP counter = ADP displacement flagged in RECQ1 inhibitor counter-screen; hit rate 27% among 530; ADP fluorescence polarization displacement counterscreen; Potency, µM (highest dose often 228 µM), for inactives: top-dose activity change, negative = inhibition, most hits filed as inhibitors; shares compounds with RECQ1 inh-1; note: nearly all actives have a fitted effect of over 45% in size
RECQ1 inh-2 = confirmation of human RECQ1 helicase inhibitors. AID 504841. hit rate 15% among 1,100. recombinant RECQ1 DNA unwinding, red fluorescence. shares compounds with RECQ1 inh-1. Potency, µM (doses to about 119 µM), without a hit: at the highest dose activity, negative = inhibition, hits mostly inhibitors; note: nearly all actives have a fitted effect of over 50% in size
* marks the source's active call; other numbers are inactive results; [ ] = another dose, or the depositor's remark. Calls come from the whole dose curve; as a rule, active = well fitted curve in the direction sought with a large enough effect; inconclusive = small, poorly fitted or top-dose-only effect, or another doubt; inactive = no such curve, though single readings can be large; an effect the other way counts as inactive or inconclusive. Unless noted, % is set by controls: 0 for no effect and ±100 for the full control effect; potency is the fitted concentration of half-maximal effect.

For CC1(C)Cc2c(sc3[nH]c(=S)n(Cc4ccco4)c(=O)c23)CO1 the results were L3MBTL1 block -0.9%, FEN1 inh -15.4%, WRN inhibitor -24.0%, BLM inh -8.8%, RECQ1 inh-1 inconclusive and RECQ1 inh-2 0.6%.
NC1=NC(=O)/C(=C\c2ccco2)S1 was read as FEN1 inh 50.1µM*, WRN inhibitor 50.1µM*, BLM inh -22.3%, RECQ1 inh-1 inconclusive and RECQ1 inh-2 -22.3%.
For Cc1cc(OCc2nnc(SC(C)C(=O)O)n2Cc2ccccc2)ccc1Cl (centres undefined) the results were L3MBTL1 block 2.5%, FEN1 inh -4.4%, WRN inhibitor -18.6%, BLM inh -4.2%, RECQ1 inh-1 inactive, RECQ1 conf 12.6% and ADP FP counter -11.9%.
Screening COc1ccc(-n2c(C)cc(C=O)c2C)cc1Cl returned L3MBTL1 block -16.7%, FEN1 inh 9.7%, WRN inhibitor 7.3%, BLM inh -5.5% and RECQ1 inh-1 -11.0%.
Screening CN(C)c1ccc(/C=C/c2ccc3ccccc3[n+]2[O-])cc1 returned FEN1 inh -6.0%.
CCOC(=O)Cc1cc(=O)c2c(=O)n(-c3ccccc3)[nH]c2[nH]1 was read as L3MBTL1 block inconclusive, FEN1 inh -2.9%, WRN inhibitor -7.5%[57.1 µM], BLM inh -1.3%, RECQ1 inh-1 inconclusive and RECQ1 inh-2 -1.1%.
For COc1ccc(Cn2c(C)nc3c(c(=O)c4ccccc4n3C)c2=O)cc1 the results were L3MBTL1 block -4.8%, FEN1 inh inconclusive, WRN inhibitor -28.7%, BLM inh -10.0% and RECQ1 inh-1 -3.6%.
c1csc(Cc2nn3c(-c4n[nH]c5c4CCC5)nnc3s2)c1 was read as FEN1 inh -4.5%, WRN inhibitor -35.5%, BLM inh -18.9%, RECQ1 inh-1 14.1µM*, ADP FP counter -10.0%[91.9 µM] and RECQ1 inh-2 -17.1%.
Cc1cc(-c2csc(NC(=O)c3ccc(=O)n(C)n3)n2)c(C)n1CC1CCCO1 (centres undefined) was read as L3MBTL1 block -3.7%, FEN1 inh 3.3%, WRN inhibitor -29.4%, BLM inh inconclusive, RECQ1 inh-1 inconclusive and RECQ1 inh-2 -3.9%.
`Cc1ccc(S(=O)(=O)NC(CC(C)C)C(=O)Nc2ccncc2)cc1` (centres undefined) gave L3MBTL1 block 4.1%, FEN1 inh 0.6% and WRN inhibitor -1.9%.
`O=C(COc1cccnc1[N+](=O)[O-])c1ccc(Cl)s1` gave L3MBTL1 block inconclusive, FEN1 inh inconclusive, WRN inhibitor inconclusive, BLM inh -24.0%, RECQ1 inh-1 inconclusive and RECQ1 inh-2 inconclusive.
Cc1oc(-c2ccc(Cl)cc2)cc1-c1nn2c(-c3ccoc3C)nnc2s1 was read as L3MBTL1 block inconclusive, FEN1 inh -0.6%, WRN inhibitor inconclusive, BLM inh 10µM*, RECQ1 inh-1 14.1µM*, RECQ1 conf 35.5µM* and ADP FP counter 14.5%[91.9 µM].
`Cc1ccc(NC(=O)CSCC#N)cc1Cl` gave L3MBTL1 block 11.1%, FEN1 inh -0.4%, WRN inhibitor -20.8%, BLM inh 3.8%, RECQ1 inh-1 28.2µM* and RECQ1 inh-2 0.3%.
Screening Cc1ccc(-c2nn(CCC(=O)O)cc2CCC(=O)O)cc1 returned FEN1 inh -1.7%, WRN inhibitor -5.0%, BLM inh -0.3%, RECQ1 inh-1 inactive, RECQ1 conf 14.0% and ADP FP counter inconclusive.
Screening O=C(O)CCC(=O)N1CCc2cc(S(=O)(=O)N3CCC(Cc4ccccc4)CC3)ccc21 returned FEN1 inh -3.8%, WRN inhibitor -5.5%, BLM inh -15.8% and RECQ1 inh-1 -3.5%.
Screening CCOC(=O)c1c(C)[nH]c(C(=O)COC(=O)COc2ccccc2C)c1C returned L3MBTL1 block 0.1%, FEN1 inh -13.8%, WRN inhibitor 6.0%, BLM inh 6.0% and RECQ1 inh-1 -2.6%.
`Cc1cc2c(=O)n(Cc3ccco3)c(SCC(=O)c3ccc(Cl)s3)nc2s1` gave L3MBTL1 block 2.7%, FEN1 inh -21.7%, WRN inhibitor -22.4%, BLM inh -8.3%, RECQ1 inh-1 inconclusive and RECQ1 inh-2 -11.1%.
`CCN(CC)c1ccc(/C=C/C(=O)c2ccc(Br)cc2)cc1` gave L3MBTL1 block 260.5%, FEN1 inh inconclusive, WRN inhibitor 22.4µM*, BLM inh -19.4%, RECQ1 inh-1 8.91µM*, RECQ1 conf 63.1µM* and RECQ1 inh-2 50.1µM*.
`O=C(Cn1nnc(-c2ccc3c(c2)OCO3)n1)Nc1ccccc1C(=O)O` gave FEN1 inh 3.8%, WRN inhibitor -24.5% and BLM inh -3.0%.
O=C(CCc1nnc(CCCCc2ccccc2)o1)N(CCO)Cc1ccccc1 was read as L3MBTL1 block 4.2%, FEN1 inh 13.9%, WRN inhibitor 0.8%, BLM inh -1.2% and RECQ1 inh-1 -0.4%.
`CN(C)S(=O)(=O)c1cccc(NC(=S)Nc2cc(Cl)cc(Cl)c2)c1` gave FEN1 inh -0.7%, WRN inhibitor -18.9%, BLM inh -4.3% and RECQ1 inh-1 -4.9%.
Screening CCNc1ncc2nc(-c3cc(F)cc(F)c3)c(=O)n(CCc3ccccc3)c2n1 returned BLM inh -8.6%, RECQ1 inh-1 inconclusive and RECQ1 inh-2 15.8µM*.
Screening CCNc1ncc2nc(-c3ccc(OC)cc3)c(=O)n(CCc3ccccc3)c2n1 returned BLM inh 0.7% and RECQ1 inh-1 -11.8%.
Screening CCCN(CCC)C(=O)c1ccc2c(=O)n(Cc3ccco3)c(=S)[nH]c2c1 returned L3MBTL1 block -14.7%, FEN1 inh -7.4%, WRN inhibitor -9.5%, BLM inh inconclusive, RECQ1 inh-1 inconclusive and RECQ1 inh-2 -15.2%.
Screening COc1ccc(-c2cc(C(F)(F)F)n3nc(N)nc3n2)cc1 returned FEN1 inh -6.7%, WRN inhibitor -8.5%, BLM inh -1.4% and RECQ1 inh-1 inactive.
